Results on 28 compounds are retold here after PubChem BioAssay (NCI).

Test in all cases: NCI-60 one-dose screen, 48 h (100 = growth as untreated, 0 = no growth, -100 = all killed)
Holding throughout (conditions): 10 µM unless noted

In experiment [1] the test system is T-47D breast.
The test system of experiment [2] is BT-549 breast.
In experiment [3] the test system is SW-620 colon.
The test system of experiment [4] is MCF7 breast.
Experiment [5] deals with HCT-116 colon.
The test system of experiment [6] is HCC-2998 colon.
In experiment [7] the test system is KM12 colon.
The subject of experiment [8] is MDA-MB-435 melanoma.

Molecules are shown by their SMILES. Compounds without any hit were thinned out: in the full panel of roughly 83,000, 20% have a hit.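 How to read the values: 0–100, growth inhibition (40 = 60% inhibited); 0, no net growth; -100 to 0, cell death (-40 = 40% of starting cells died; -100 = all dead).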 A number with no mark means an inactive call. Activity calls are given as the source filed them. Rule for the calls: active = growth percent below 10; inactive = the rest.

`O=C(c1ccc(Cl)cc1)N1CCN(c2ccnc3cc(Cl)ccc23)CC1`: the growth in experiment [1] was 58%; in experiment [2] it was 106%; in experiment [3], 104%; in experiment [4], 83.7%; in experiment [5], 81.5%; in experiment [6] it was 108%. In addition, in experiment [7], the growth is 94.9%.

As for `Cc1ccc(-c2csc(NC(=O)CN3CCN(c4cc5c(cc4F)c(=O)c(C(=O)O)cn5C4CC4)CC3)n2)cc1`, the growth in experiment [1] is 6.74% (active); in experiment [2], 16.2%; in experiment [3], 27.4%; in experiment [4], 6.16% (active); in experiment [5], 14.2%; in experiment [6], 31.2%. Also, the growth in experiment [7] was 8.87% (active).

`CSc1nnc(-c2cnn3c2NC(c2ccccc2)C3)n1-c1ccc(C(F)(F)F)cc1` (stereo not drawn): the growth is 54.2% in experiment [1]; 85.7% in experiment [2]; 50.9% in experiment [3]; 26.9% in experiment [4]; 46% in experiment [5]; 85.9% in experiment [6]. Also, in experiment [7], the growth is 49.3%.

For `OCCNCCCOc1ccc2ncnc(Nc3ccc(Oc4cccc(C(F)(F)F)c4)c(Cl)c3)c2c1`, the growth is 38.7% in experiment [1]; 95.6% in experiment [2]; -84.2% (active) in experiment [3]; -40% (active) in experiment [4]; 12.7% in experiment [5]; -75.1% (active) in experiment [6]. For the same compound, the growth in experiment [7] was 3.05% (active).

`CN1CCN(c2ccc(NC(=O)c3nc4ccc5[nH]ncc5c4c4c3CCCC4)cc2C(F)(F)F)CC1`: the growth in experiment [1] was 66.5%; in experiment [2], 90.6%; in experiment [3], 5% (active); in experiment [4], 24.6%; in experiment [5] it was 2.82% (active); in experiment [6], 21.1%. Also, the growth in experiment [7] is 37.9%.

Regarding `C=C1C(=O)O[C@H]2[C@H]1CC/C(COC(=O)CSCCSCC(=O)OC/C1=C/CC[C@@]3(C)O[C@H]3[C@H]3OC(=O)C(=C)[C@@H]3CC1)=C\CC[C@@]1(C)O[C@@H]21`, the growth in experiment [1] is 29.5%; in experiment [2], -16.3% (active); in experiment [3], 2.85% (active); in experiment [4], 18.1%; in experiment [5], -31.6% (active); in experiment [6] it was 25.8%. Moreover, the growth in experiment [7] was 51.1%.

Take `COc1cc(CNS(=O)(=O)c2ccc(C)cc2)ccc1OCc1cn(-c2ccc(F)cc2)nn1`: the growth is 53.7% in experiment [1]; 83.6% in experiment [2]; 94.4% in experiment [8]; 98.6% in experiment [3]; 85.9% in experiment [4]; 83.6% in experiment [5]. Further, in experiment [7], the growth was 97.6%.

On to `CC(C)n1cnc2c(=S)nc[nH]c21`, for which the growth is 101% in experiment [1]; 112% in experiment [2]; 103% in experiment [3]; 106% in experiment [4]; 106% in experiment [5]; 102% in experiment [7].

For `COc1ccc2[nH]cc(-c3nc(-c4cn(C)c5c(Cl)nccc45)cs3)c2c1`, the growth was 11.6% in experiment [1]; 45% in experiment [2]; -5.25% (active) in experiment [3]; 43.9% in experiment [4]; 43.9% in experiment [5]; 62% in experiment [6]. Further, the growth in experiment [7] is 32%.

`O=S(=O)(NCCNc1nccc(-c2c(-c3cccc(F)c3)nc3occn23)n1)c1ccc(Br)cc1`: the growth in experiment [1] is 76.7%; in experiment [2], 103%; in experiment [8] it was 68.5%; in experiment [3] it was 91.8%; in experiment [5], 69.1%; in experiment [6] it was 106%. In addition, the growth in experiment [7] was 88.9%.

`Oc1c(Cl)cc(Cl)c2ccc(Cn3cc(-c4cc(F)cc(F)c4)nn3)nc12`: the growth in experiment [1] was 40.4%; in experiment [2] it was 70.9%; in experiment [3], 4.81% (active); in experiment [4], 34.4%; in experiment [5], 5.12% (active); in experiment [6], 103%. Besides, in experiment [7], the growth is 102%.

As for `COc1ccc(C(=O)Nc2ncc(Cc3cccc(Cl)c3)s2)cc1OC`, the growth in experiment [1] is 3.79% (active); in experiment [2], 50.7%; in experiment [3], 27.4%; in experiment [4], 11%; in experiment [5], 27.2%; in experiment [6] it was 16.9%. Also, the growth in experiment [7] was 18%.

As for `O=C1c2c(c3c4ccc(Br)cc4oc3c3[nH]c4ccccc4c23)C(=O)N1O`, the growth in experiment [1] is 11.8%; in experiment [2], 27.6%; in experiment [3], 37.3%; in experiment [4] it was 22.4%; in experiment [5], 17.9%; in experiment [6] it was 66.9%. Moreover, the growth in experiment [7] is 17.1%.

`CCCCC[C@@H]1Cc2cc(O)c(C(=O)O)c3c2[C@H](C[C@]2(OC[C@@H](CC(=O)[C@@](C)(CC)C(=O)OC)[C@@H]2C)O3)O1`: the growth in experiment [1] is 98.5%; in experiment [2], 121%; in experiment [3], 111%; in experiment [4], 99.3%; in experiment [5], 111%; in experiment [6], 133%. The growth in experiment [7] is 105%.

Regarding `COc1cc2c(c(OC)c1OC)C(=O)CC(c1cccc(NC(=O)c3ccc(Br)cc3)c1)O2` (stereo not drawn), the growth is 10% in experiment [1]; 15.7% in experiment [2]; 25.4% in experiment [3]; 23.4% in experiment [4]; 23.4% in experiment [5]; 72.7% in experiment [6]. Also, the growth in experiment [7] was 31.6%.

Regarding `Cc1ccccc1Cn1cnc2ccc(-c3cc(NC(=O)c4ccc(NC5CCN(C)CC5)cc4)n[nH]3)cc21`, the growth in experiment [1] is 92.2%; in experiment [2], 68.2%; in experiment [3] it was 93.1%; in experiment [4] it was 77.1%; in experiment [5], 48.8%; in experiment [6], 90.5%. Moreover, in experiment [7], the growth was 39.6%.

On to `Nc1ncnc2c1N=C(c1ccc3c(c1)OCO3)CC(c1ccc([N+](=O)[O-])cc1)N2` (stereo not drawn), for which the growth in experiment [1] was 72.4%; in experiment [2], 96.2%; in experiment [3] it was 81.5%; in experiment [4] it was 63.2%; in experiment [5], 66.6%; in experiment [7], 78.4%.

`CCOc1nc(-c2ccccc2)cc2c(O)c(C(=O)NN)[nH]c(=O)c12`: the growth in experiment [1] was 108%; in experiment [2], 126%; in experiment [8], 113%; in experiment [3], 97.4%; in experiment [4], 127%; in experiment [5] it was 102%. In addition, the growth in experiment [7] was 104%.

Regarding `O=C(CI)NC1Oc2ccccc2-c2oc(=O)c(-c3ccccc3)cc21` (stereo not drawn), the growth in experiment [1] is -42.4% (active); in experiment [2], -55.7% (active); in experiment [3] it was -48.3% (active); in experiment [4], -53.3% (active); in experiment [5] it was -37.5% (active); in experiment [6] it was 78.2%. Further, the growth in experiment [7] was 2.37% (active).

For `O=C(OCc1ccc2cccc(O)c2n1)N1CCN(C(=O)c2cc3cc(F)ccc3[nH]2)CC1`, the growth in experiment [1] is -68.3% (active); in experiment [2] it was -57.4% (active); in experiment [3] it was -62.8% (active); in experiment [4], -28% (active); in experiment [5] it was -78.8% (active); in experiment [6] it was -4.94% (active). The growth in experiment [7] was -48.1% (active).

Consider `COc1ccc(-c2cn(-c3cc(OC)c(OC)c(OC)c3)c(=O)n2C(C)=O)cc1`, for which the growth in experiment [1] was 73.9%; in experiment [2] it was 83.5%; in experiment [3], 96.2%; in experiment [4], 89%; in experiment [5], 85%; in experiment [6] it was 84.3%. Also, in experiment [7], the growth is 93.3%.

Take `O=C1/C(=C\c2cn(-c3ccccc3)nc2-c2ccc(-c3cccs3)cc2)CCc2ccccc21`: the growth is 66.4% in experiment [1]; 70% in experiment [2]; 41.9% in experiment [3]; 38.3% in experiment [4]; 43.7% in experiment [5]; 79.8% in experiment [6]. Further, the growth in experiment [7] was 49.4%.

As for `CN([O-])c1nc(N(C)[O-])nc(N2CCOCC2)n1.CN([O-])c1nc(N(C)[OH2+])nc(N2CCOCC2)n1.[Fe+3]`, the growth was 93% [100 µM] in experiment [1]; 85.8% [100 µM] in experiment [2]; 58.3% [100 µM] in experiment [3]; 90.1% [100 µM] in experiment [4]; 65.8% [100 µM] in experiment [5]; 114% [100 µM] in experiment [6]. Further, in experiment [7], the growth was 33.6% [100 µM].

Take `COc1cc(NC(C)CCCNC(C)C)c2ncccc2c1OC` (stereo not drawn): the growth is 31.6% in experiment [1]; 94.4% in experiment [2]; 92.6% in experiment [3]; 93.5% in experiment [4]; 92% in experiment [5]; 91.7% in experiment [6]. The growth in experiment [7] is 106%.

Consider `COC(=O)c1c2c(c[n+]([O-])c1C)C(=O)C(NCc1ccccc1)=CC2=O`, for which the growth in experiment [1] is -31.8% (active); in experiment [2], -88.7% (active); in experiment [3], -19% (active); in experiment [4], -58.3% (active); in experiment [5] it was 1.8% (active); in experiment [7] it was -0.692% (active).

In the case of `O=C1Nc2ccc(Br)cc2/C1=N/c1n[nH]c(=S)s1`, the growth in experiment [1] was 94.6%; in experiment [2], 121%; in experiment [3] it was 97.1%; in experiment [4], 91.7%; in experiment [5], 103%; in experiment [6] it was 97.5%. In addition, in experiment [7], the growth is 95.5%.

In the case of `COc1cc2c(c(OC)c1OC)CCC(c1cccc(C(=O)Nc3cccc(Br)c3)c1)O2` (stereo not drawn), the growth in experiment [1] was 40.6%; in experiment [2], 80.8%; in experiment [3] it was 79.6%; in experiment [4], 77.8%; in experiment [5] it was 55%; in experiment [6], 103%. The growth in experiment [7] is 81.2%.

With `Cc1cnc(C(=O)NNc2nc3sc4c(c3c(=O)n2C)C(C)CCC4)cn1` (stereo not drawn), the growth in experiment [1] is -7.99% (active); in experiment [8], 7.05% (active); in experiment [3], 10.2%; in experiment [4], -12% (active); in experiment [5], 3.75% (active); in experiment [6], 29.5%. Besides, the growth in experiment [7] is 6.33% (active).
